Experimental findings from PubChem BioAssay (Tox21) are described below.

Several values for one entry are separate records, joined by “and”; a condition that tells them apart may be missing. Equal values may be shown once. Records with an inconclusive call do not appear. Where a call stands in place of a potency, no number is given. Activity calls are given as the source filed them. The call rests on the fitted dose curve; in most records, active means well fitted cell-killing curve with a large enough effect in the repeat runs; inconclusive means weak or mixed curves, or effect the other way; inactive means no such curve, though single readings can be large or run the other way.
Potency means the concentration at half of the fitted maximal effect.

This assay in a line: qHTS assay to identify small molecule agonists of the RXR signaling pathway - cell viability counter screen (AID 1159529). Further: nearly all actives have a fitted effect of over 50% in size. The conditions noted are these: RXR-alpha-bla HEK293T viability, CellTiter-Glo, 16 h; series mostly up to 76.8 µM. From the text: National Center for Advancing Translational Sciences [NCATS]
NIH Chemical Genomics Center [NCGC]
U.S. Environmental Protection Agency [EPA]
National Institutes of Environmental Health Sciences [NIEHS]
National Toxicology Program [NTP]
U.S. Food and Drug Administration [FDA]
The Retinoid X receptor (RXR), a nuclear hormone receptor expressed in liver, spleen, placenta, epidermis, central nervous system. These receptors are able to form homo and heterodimers with other nuclear receptors and due to this heterodimerizing ability, RXR functions as master regulators producing diverse physiological effects. Three subtypes of RXR exist; alpha, beta and gamma. Retinoid X receptor alpha (RXR-alpha) has potential roles in metabolic signaling pathways, skin alopecia, dermal cysts, cardiac development, insulin sensitization etc. Therefore screening environmental chemicals on RXR-alpha signaling can be used for the studies focused on such therapeutic applications. For quantification of RXR-alpha ligands signaling, GeneBLAzer RXR alpha-UAS-bla HEK 293T (Life Technologies, Carlsbad, CA) cells containing a beta-lactamase reporter-gene under control of Retinoid X receptor-alpha response element were used to screen Tox21 10K library. The cytotoxicity of the Tox21 compound library against the RXR-alpha HEK 293T cell line was tested in parallel by measuring cell viability using CellTiter-Glo assay (Promega Corporation, Madison, WI) in the same wells.
Tox21 Assay Protocol Summary:
RXR-alpha HEK 293T cells were dispensed at 2,000 cells/6 uL of assay medium containing 2% charcoal-stripped FBS using a Multidrop Combi (ThermoFisher Scientific, Waltham, MA) dispenser. The assay was performed in black wall/clear-bottom 1536-well plates (Greiner Bio-One North America Inc. Monroe, NC). Tetraoctyl ammonium bromide was used as a positive control in the cytotoxicity screen. After the assay plates were incubated at 37 C and 5% CO2 for 5 hr, 23 nL of compounds dissolved in DMSO, positive control or DMSO only were transferred to the assay plate by a Pintool station (Kalypsys, San Diego, CA). The assay plates were incubated at 37 C and 5% CO2 for 16 hr. One uL of LiveBLAzer B/G FRET substrate (Life Technologies) was added using a Flying Reagent Dispenser (FRD) (Aurora Discovery, San Diego, CA) and the plates were incubated at room temperature for 2 hr. Fluorescence intensity (405 nm excitation, 460/530 nm emission) was measured using an Envision plate reader (PerkinElmer, Shelton, CT). For cytotoxicity, 4 uL/well of CellTiter-Glo reagent was added into the assay plates using an FRD. After 30 min incubation at room temperature, the luminescence intensity was measured using a ViewLux plate reader (PerkinElmer).
(In general: qHTS replaces the single test concentration by a dilution series.)
Regarding `c1ccc(C(O[C@@H]2CCCN(CCc3ccc4c(c3)OCO4)C2)c2ccccc2)cc1`, the Potency entry is “inactive”.

For `O=c1c(O)c(-c2ccc(O)cc2O)oc2cc(O)cc(O)c12`, the Potency entry is “inactive”.

`CCCCCCCCCCC[C@@H](C[C@@H]1OC(=O)[C@H]1CCCCCC)OC(=O)[C@H](CC(C)C)NC=O`: the Potency result was “inactive”.

As for `COC(C)=O`, the Potency result is “inactive”.

On to `OC1CCCc2ccccc21` (stereo not given), for which the Potency entry is “inactive”.

As for `O=C1C(c2[nH]c3ccc(S(=O)(=O)O)cc3c2O)=Nc2ccc(S(=O)(=O)O)cc21`, the Potency result is “inactive”.

For `O=C(O)c1cc(=O)c2ccccc2o1`, the Potency result was “inactive”.

As for `CCC(=O)OC(=O)CC`, the Potency was 43.3 µM (active).

For `CCCCCCCC`, the Potency result was “inactive”.

In the case of `CCCCOC(=O)CO`, the Potency result was “inactive”.

As to `CCC(CC)C(C)CCOC(C)=O` (stereo not given), the Potency result is “inactive”.

For the compound `Cc1c2ccccc2c(C)c2c1ccc1ccccc12`, the Potency is 19.3 µM (active) and 19.5 µM (active).

For the compound `CC(=O)CC(=O)Nc1ccc(S(=O)(=O)O)cc1`, the Potency entry is “inactive”.

As for `CN1CCC[C@@H]1CCO[C@](C)(c1ccccc1)c1ccc(Cl)cc1`, the Potency was 8.49 µM (active).

Consider `CC(N=C(NC#N)Nc1ccncc1)C(C)(C)C` (stereo not given), for which the Potency entry was “inactive”.

For `COc1cccc(OC)c1C(=O)O`, the Potency result was “inactive”.

As to `OC[C@@H](O)[C@@H](O)CO`, the Potency entry was “inactive”.

As for `COC1=C(OC)C(=O)C(CCCCCCCCCCO)=C(C)C1=O`, the Potency result was “inactive”.

`CCN(CCN)c1cccc(C)c1`: the Potency entry is “inactive”.

As for `C=C(CC)C(=O)c1ccc(OCC(=O)O)c(Cl)c1Cl`, the Potency entry is “inactive”.

As to `CCCCCCCCCCCC(=O)OCC(C)OC(=O)CCCCC(=O)O` (stereo not given), the Potency entry was “inactive”.

`CCC(COC(=O)CCS)(COC(=O)CCS)COC(=O)CCS`: the Potency result is “inactive”.

For the compound `COc1cc(/C=C/c2ccccc2)oc(=O)c1`, the Potency result is “inactive”.

Regarding `Nc1ccc(C(=O)O)c(O)c1`, the Potency result is “inactive”.

For the compound `[Cl][Pt-2]([Cl])([Cl])[Cl]`, the Potency result is “inactive”.

In the case of `Nc1nc(N)nc(-c2cc(Cl)ccc2Cl)n1`, the Potency result is “inactive”.

For `CCC(C)(CCC(C)C)C(=O)[O][Sn]([CH3])([CH3])[O]C(=O)C(C)(CC)CCC(C)C` (stereo not given), the Potency entry was “inactive”.

With `Cc1cccc(C(=O)O)c1O`, the Potency entry was “inactive”.

Take `CC(=O)[C@H]1CC[C@H]2[C@@H]3CCC4=CC(=O)CC[C@]4(C)[C@H]3CC[C@]12C`: the Potency is 38.7 µM (active) and 43.6 µM (active).

`O=c1[nH]c(=O)n([C@H]2C[C@H](O)[C@@H](CO)O2)cc1F`: the Potency result is “inactive”.

For `CC(C)CCCCCOC(=O)CCS`, the Potency entry was “inactive”.

For the compound `O=S(=O)(O)c1ccccc1/C=C/c1ccc(-c2ccc(/C=C/c3ccccc3S(=O)(=O)O)cc2)cc1`, the Potency result was “inactive”.

`OCC(F)(F)F`: the Potency entry is “inactive”.

`Cc1c(N)cccc1C(F)(F)F`: the Potency result is “inactive”.

Regarding `CN1CCCCC1CCN1c2ccccc2Sc2ccc(S(C)=O)cc21` (stereo not given), the Potency entry was “inactive”.

`O=[N+]([O-])c1cccc(C(F)(F)F)c1`: the Potency entry is “inactive”.

On to `Cc1ccc(O)c(O)c1`, for which the Potency entry is “inactive”.

Take `Oc1ccccc1O`: the Potency result is “inactive”.

As for `O=C(O)Cc1ccc2c(c1)C(=O)c1ccccc1CO2`, the Potency entry is “inactive”.

As for `Cc1cc(C(C)(C)C)c(O)c(C)c1Cn1c(=O)n(Cc2c(C)cc(C(C)(C)C)c(O)c2C)c(=O)n(Cc2c(C)cc(C(C)(C)C)c(O)c2C)c1=O`, the Potency result is “inactive”.
